Among the test systems are SK-MEL-2 melanoma; EKVX NSCLC; SN12C renal; UO-31 renal; TK-10 renal; ACHN renal; CAKI-1 renal; A498 renal; CCRF-CEM leukemia; MOLT-4 leukemia; RPMI-8226 leukemia; OVCAR-8 ovarian; OVCAR-5 ovarian; OVCAR-4 ovarian; SK-OV-3 ovarian; IGROV1 ovarian; OVCAR-3 ovarian; HS 578T breast; NCI/ADR-RES ovarian.
Assay in all cases: NCI-60 one-dose screen, 48 h (100 = growth as untreated, 0 = no growth, -100 = all killed)
Holding throughout (settings): 10 µM unless noted

About 83,000 compounds went through this panel and 20% of them were active in at least one assay; those are over-represented in the sample as a whole.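 Growth was measured after 48 h exposure to one concentration of compound in 96-well plates. Values under 10 count as active.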 Unmarked numbers belong to inactive results. The source made the active and inactive calls.

Take `COc1ccc(-c2[nH]ncc2-c2cc3c(c(OC)c2)OCC(=O)N3)cc1`: the growth was 9.07% (active) in the test with SK-MEL-2 melanoma; 38.7% in the test on EKVX NSCLC; 35.8% with SN12C renal; 36.4% in the test on UO-31 renal; 1.85% (active) with TK-10 renal; 36.7% with ACHN renal. Further, the growth in the test on CAKI-1 renal was 26%; in the test on A498 renal it was -21% (active); with CCRF-CEM leukemia, 23.2%; in the test on MOLT-4 leukemia it was 31.9%; in the test on RPMI-8226 leukemia, 29.3%; in the test on OVCAR-8 ovarian, 23.5%. Also, the growth with OVCAR-5 ovarian was 36.7%; in the test with OVCAR-4 ovarian it was 54.4%; in the test with SK-OV-3 ovarian, 19.8%; in the test with IGROV1 ovarian, 38.2%; with OVCAR-3 ovarian, -4.58% (active); in the test on HS 578T breast, -2.19% (active). Besides, the growth in the test with NCI/ADR-RES ovarian was 29.7%.

`C#Cc1cccc(NC(=O)c2ccc(NC(=O)C=C)cc2)c1`: the growth was 79.3% [8.25 µM] in the test with SK-MEL-2 melanoma; 102% [8.25 µM] with EKVX NSCLC; 67.5% [8.25 µM] in the test with SN12C renal; -67.2% [8.25 µM] (active) in the test with UO-31 renal; 69.9% [8.25 µM] in the test with TK-10 renal; 63.8% [8.25 µM] in the test on ACHN renal. The growth in the test on CAKI-1 renal was 63.2% [8.25 µM]; with A498 renal, 40.8% [8.25 µM]; with CCRF-CEM leukemia, 71.5% [8.25 µM]; in the test on MOLT-4 leukemia it was 76.8% [8.25 µM]; in the test on RPMI-8226 leukemia, 60.2% [8.25 µM]; with OVCAR-8 ovarian it was 75.9% [8.25 µM]. In addition, the growth with OVCAR-5 ovarian was 86.7% [8.25 µM]; with OVCAR-4 ovarian it was 88.9% [8.25 µM]; in the test on SK-OV-3 ovarian it was 97% [8.25 µM]; with IGROV1 ovarian, 70.9% [8.25 µM]; in the test on OVCAR-3 ovarian, 70.5% [8.25 µM]; in the test on HS 578T breast it was 94.2% [8.25 µM]. Moreover, the growth in the test with NCI/ADR-RES ovarian was 73.9% [8.25 µM].

For the compound `O=C(N=c1oc2ccccc2cc1-c1cc2ccccc2[nH]1)Nc1ccc(Cl)cc1`, the growth was 113% with SK-MEL-2 melanoma; 88.1% in the test with EKVX NSCLC; 92.6% in the test on SN12C renal; 61.2% in the test with UO-31 renal; 151% in the test on TK-10 renal; 91.3% in the test with ACHN renal. In addition, the growth in the test on CAKI-1 renal was 72.2%; in the test with A498 renal, 121%; with CCRF-CEM leukemia, 109%; with MOLT-4 leukemia, 95.8%; in the test on RPMI-8226 leukemia it was 88.3%; in the test on OVCAR-8 ovarian, 99.7%. The growth in the test on OVCAR-5 ovarian was 101%; in the test on OVCAR-4 ovarian, 91.9%; with SK-OV-3 ovarian, 89.4%; in the test with IGROV1 ovarian it was 59.7%; in the test with OVCAR-3 ovarian it was 103%; with HS 578T breast, 96.5%. Moreover, in the test with NCI/ADR-RES ovarian, the growth was 98.7%.

Take `Fc1cc(-c2nnc3n2NC(=Nc2ccc(Cl)cc2)CS3)c(Cl)cc1Cl`: the growth in the test with SK-MEL-2 melanoma is 88.3%; in the test on EKVX NSCLC it was 95.2%; in the test on SN12C renal, 108%; with UO-31 renal it was 65.6%; with TK-10 renal, 91.6%; in the test with ACHN renal, 95.2%. Further, the growth in the test with CAKI-1 renal is 94.2%; in the test with A498 renal, 77.8%; in the test with CCRF-CEM leukemia it was 214%; with MOLT-4 leukemia, 87%; in the test with RPMI-8226 leukemia it was 66.9%; with OVCAR-8 ovarian it was 94.9%. Also, the growth is 80.3% in the test with OVCAR-5 ovarian; 89.9% in the test on OVCAR-4 ovarian; 89.8% with SK-OV-3 ovarian; 57.2% in the test on IGROV1 ovarian; 91.6% in the test with OVCAR-3 ovarian; 89.3% in the test on HS 578T breast. Besides, the growth in the test with NCI/ADR-RES ovarian was 88.3%.

Regarding `O=C(/C=C/c1sc(Cl)nc1Cl)c1ccc(F)cc1`, the growth is 95.5% in the test with SK-MEL-2 melanoma; 88.8% with EKVX NSCLC; 45.1% in the test with SN12C renal; 85.4% in the test on UO-31 renal; 103% in the test on TK-10 renal; 22.4% with ACHN renal. In addition, the growth is 88.2% in the test on CAKI-1 renal; 91.9% in the test with A498 renal; 37.5% in the test with CCRF-CEM leukemia; 48.5% in the test with MOLT-4 leukemia; 0.843% (active) in the test on RPMI-8226 leukemia; 83.7% in the test with OVCAR-8 ovarian. In addition, the growth in the test with OVCAR-5 ovarian is 104%; in the test on OVCAR-4 ovarian it was 102%; with SK-OV-3 ovarian it was 99.4%; in the test on IGROV1 ovarian it was 94.8%; with OVCAR-3 ovarian it was 9.39% (active); with HS 578T breast, 86.8%. In addition, the growth in the test with NCI/ADR-RES ovarian is 98.5%.

For `Cc1ccc(C(=O)NCCNc2nccc(-c3c(-c4cccc(F)c4)nc4sccn34)n2)cc1`, the growth in the test with SK-MEL-2 melanoma was 70.7%; in the test with EKVX NSCLC it was 38.5%; in the test with SN12C renal, 47.3%; in the test on UO-31 renal, 23%; in the test on TK-10 renal, 75.6%; with ACHN renal it was 29.5%. For the same compound, the growth was 40.1% in the test with CAKI-1 renal; 32.8% in the test with A498 renal; 49.4% in the test on CCRF-CEM leukemia; 56.5% in the test on MOLT-4 leukemia; 53.8% with RPMI-8226 leukemia; 55% in the test on OVCAR-8 ovarian. Also, the growth in the test on OVCAR-5 ovarian was 69.2%; with OVCAR-4 ovarian, 67.8%; with SK-OV-3 ovarian, 64.3%; in the test on IGROV1 ovarian, 23.1%; in the test on OVCAR-3 ovarian, 61.6%; with HS 578T breast it was 33%. Moreover, the growth with NCI/ADR-RES ovarian was 55.6%.

`C=C1CC[C@@]2(C#N)[C@H]3[C@H](CC[C@@H]2C)[C@@H](C)C[C@@H](CC(C)(C)C#N)[C@H]13`: the growth with SK-MEL-2 melanoma is 61.3%; with EKVX NSCLC it was 32.9%; with SN12C renal, 60.7%; in the test with UO-31 renal, 14%; in the test on TK-10 renal it was 50.6%; in the test on ACHN renal it was 28%. The growth in the test with CAKI-1 renal is 19%; in the test on A498 renal, 51.1%; with CCRF-CEM leukemia, 22%; in the test on MOLT-4 leukemia it was 29.3%; with RPMI-8226 leukemia, 40.3%; in the test with OVCAR-8 ovarian, 49.1%. Besides, the growth was 48.5% with OVCAR-5 ovarian; 37.7% in the test on OVCAR-4 ovarian; 46.1% in the test on SK-OV-3 ovarian; 42.9% in the test on IGROV1 ovarian; 51% in the test on OVCAR-3 ovarian; 30.2% in the test with HS 578T breast. Moreover, the growth in the test with NCI/ADR-RES ovarian is 35.4%.

On to `COc1cc(C(=O)c2cc(C)c3[nH]c4ccc(C)cc4c3c2C)cc(OC)c1OC`, for which the growth is 60.4% in the test on SK-MEL-2 melanoma; 44.1% in the test on EKVX NSCLC; 22.5% in the test with SN12C renal; 24.9% in the test with UO-31 renal; 87.5% in the test on TK-10 renal; 26.4% in the test on ACHN renal. The growth in the test with CAKI-1 renal was 24.2%; in the test on A498 renal, -8.86% (active); in the test on CCRF-CEM leukemia, 14.2%; in the test on MOLT-4 leukemia, 16.8%; in the test on RPMI-8226 leukemia it was 12.9%; with OVCAR-8 ovarian, 28.7%. Further, the growth with OVCAR-5 ovarian was 41.7%; in the test on OVCAR-4 ovarian, 53%; in the test with SK-OV-3 ovarian it was 36.9%; in the test on IGROV1 ovarian, 13.5%; in the test on OVCAR-3 ovarian, -16.4% (active); with HS 578T breast, 43.1%. In the test with NCI/ADR-RES ovarian, the growth is -2.71% (active).

Source of the values: PubChem BioAssay (NCI).
